The values that follow come from PubChem BioAssay (NCATS).

Experiment [1] in a line: AP1 Signaling Pathway (AID 357).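 Further: ME-180 reporter cells stimulated with EGF at its EC50 level; on the % scale 0 is the no-effect control and ±100 the full control effect.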 The following applies: ME-180 AP-1-bla reporter, EGF-induced, beta-lactamase ratio, 5 h. In short, it runs like this:
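A ratiometric CCF4 readout (405 nm excitation; 460 and 530 nm emission) quantified AP-1-driven beta-lactamase in ME-180 cells after 5 h with compound and EC50 EGF; AC50 values were derived for activators and inhibitors.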

In experiment [2] the target is Cytochrome P450 1A2 (Homo sapiens) (UniProt P05177). Nature of the experiment: p450-cyp1a2 (AID 410; calls by dose curve; further: potency means the concentration at half of the fitted maximal effect;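 on activity change, negative = inhibition: -100% = full effect of reference inhibitor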). The following applies: recombinant CYP1A2, luciferin-ME demethylation, luminescence; series mostly up to 57 µM. The procedure, abridged:
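Luminescent readout of luciferin formed from Luciferin-ME by human CYP1A2; data normalized against complete inhibition by 57 uM furafylline. Enzyme 20nM, substrate 100uM at Km, 100mM KPO4 buffer, 60 min reaction at room temperature.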

Experiment [3] in a line: NFAT Signaling Pathway (AID 444).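 Further: carbachol stimulus at about its EC50 of 1 µM final; on the % scale 0 is the no-effect control and ±100 the full control effect.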 The following applies: Jurkat NFAT-bla M1, carbachol, beta-lactamase ratio, 5 h. The procedure, abridged:
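Read-out: CCF4 FRET ratio (460 nm/530 nm) after 1 h RT dye loading, used for %activity and AC50 from titration series. Cells: Jurkat NFAT-β-lactamase/M1 line, treated with compound plus 1 uM carbachol for 5 h, 37 °C.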

The nature of experiment [4]: Stat Signaling Pathway (AID 446).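 Further: ME-180 cervical cancer cells given 40 pM IL-6 alongside compound; SIE-controlled beta-lactamase reporter measured as 460/530 nm FRET emission ratio; on the % scale 0 is the no-effect control and ±100 the full control effect.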 The following applies: ME-180 SIE beta-lactamase reporter, IL-6 stimulated, 5 h. In short, it runs like this: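 ME-180 SIE-bla cells; overnight plating; cpd + IL-6 40 pM, 5 h, 37 C; LiveBLAzer 2.5 h RT; 460/530 nm emission ratio. Normalized to 300 pM IL-6 and 125 nM JAK inhibitor controls.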
The target of experiment [5] is Glucocorticoid receptor (Homo sapiens) (UniProt P04150). Nature of the experiment: GR-GFP Redistribution (AID 450;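 active means compounds whose dose series gives a full or clear partial fitted curve of increased nuclear translocation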; further: potency means the concentration at half of the fitted maximal effect). The following applies: U2OS GR-GFP nuclear translocation, laser cytometry, 2 h.
Experiment [6] has the same target. Nature of the experiment: GR-EFC Redistribution (AID 451; calls by dose curve; further: potency means the concentration at half of the fitted maximal effect). The following applies: CHO-K1 GR-EFC translocation, beta-gal luminescence, 2 h. In short, it runs like this: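 Translocation of GR-ED fusion to nuclear EA restores b-gal, read by luminescence after 1 h room-temperature detection. Engineered CHO-K1 biosensor cells, 1,000/well, exposed 2 h at 37 C to titrations up to 46 uM final.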

Experiment [7] concerns the target Mitogen-activated protein kinase 10 (Mus musculus) (UniProt Q61831). Nature of the experiment: JNK3 AlphaScreen Assay (AID 530).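 Further: kinase came from lysate of stimulated human HepG2 cells; signal reports phosphorylation of biotinylated GST-cJun 1-79 at Ser73 with 10 µM ATP; on the % scale 0 is the no-effect control and ±100 the full control effect.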 The following applies: JNK3 lysate, c-Jun phosphorylation; series mostly up to 57.1 µM. In short, it runs like this:
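Compound titrations were preincubated 15 minutes at room temperature with substrate, antibody and pre-activated JNK3-containing HepG2 lysate. Reactions were started with 10 uM ATP and stopped with EDTA-containing bead buffer for AlphaScreen detection.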

In experiment [8] the target is 3',5'-cyclic-AMP phosphodiesterase 4B (Homo sapiens) (UniProt Q07343). The experiment is described as follows: qHTS Assay for Inhibitors of PDE-IV (AID 607; active means well fitted activation curve with a large enough effect in the main read-out, with a control signal flat, not every such curve was filed as active; further: % of control where 0% means no effect). The following applies: HEK293 ACTOne CNG channel cells, membrane potential fluorescence; series mostly up to 22.9 µM. In short, it runs like this:
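ACTOne HEK293 cells carry a modified cAMP-gated CNG channel and express endogenous PDE4; plated 1000 cells/well, compounds up to 22.9 uM final. Membrane-potential dye fluorescence (ex 535/em 590) was read; parental cells received 10 uM forskolin + 100 uM RO 20-1724.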

Experiment [9] has as its target Guanine nucleotide-binding protein G(i) subunit alpha-1 (Homo sapiens) (UniProt P63096). Nature of the experiment: qHTS Assay for Inhibitors of RGS12 GoLoco Motif Activity (Green Fluorophore) (AID 879; active means well fitted curve in the direction sought with a large enough effect; an effect the other way counts as inactive or inconclusive;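 further: 0% = labeled peptide with Gαi1 and full inhibition = labeled peptide alone without protein; negative values mean loss of peptide binding seen as reduced polarization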). The following applies: Galphai1/FITC-RGS12 GoLoco peptide, fluorescence polarization; series mostly up to 57.1 µM. In short, it runs like this: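 Fluorescence polarization assay: 50 nM Gαi1 with 10 nM FITC-labeled RGS12 GoLoco peptide in 10 mM Tris pH 7.5, 150 mM NaCl, 0.1 mM GDP, 0.05% NP40, 10 min at room temperature with compound.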

In experiment [10] the target is Pyruvate kinase (Leishmania mexicana) (UniProt Q27686). Nature of the experiment: qHTS Validation Assay for Inhibitors of Leishmania Mexicana Pyruvate Kinase (AID 945; active means well fitted curve in the direction sought with a large enough effect; an effect the other way counts as inactive or inconclusive;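 further: 0% = DMSO only neutral control wells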). The following applies: purified L. mexicana pyruvate kinase, enzyme activity, E451W mutant enzyme; series mostly up to 57.5 µM. In short, it runs like this:
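Substrate mix (0.5 mM PEP, 0.1 mM ADP, 7 mM MgCl2, 50 mM KCl, pH 7.2 imidazole) received compound by pin tool, then 0.2 nM LmPYK E451W. After 1 h at room temperature, PKLight was added and luminescence measured.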

The target in experiment [11] is Pyruvate kinase PKM (Homo sapiens) (UniProt P14618). Nature of the experiment: qHTS Assay for Activators of Human Muscle Pyruvate Kinase (AID 954; active means well fitted curve in the direction sought with a large enough effect, not every such curve was filed as active;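 further: 0% = uninhibited enzyme and -100% = no enzyme or full thiadiazolimine inhibition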). The following applies: purified human muscle pyruvate kinase, luciferase-coupled luminescence, 1 h; series mostly up to 57.5 µM. The procedure, abridged:
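Luminescence from a luciferase ATP-detection/stop reagent reported PKM2 activity. Reactions contained 0.1 nM purified human enzyme, 0.5 mM PEP, 0.1 mM ADP and 7 mM MgCl2 at pH 7.2, run 1 h at RT.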

The target in experiment [12] is alpha-glucosidase (Oryza sativa, rice) (UniProt Q653V4). Nature of the experiment: Counterscreen for Glucocerebrosidase Inhibitors: qHTS Assay for Rice alpha-Glucosidase at pH 5.0 (AID 997; active means well fitted curve in the direction sought with a large enough effect; an effect the other way counts as inactive or inconclusive;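 further: 0% = full activity with enzyme and -100% = basal without enzyme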). The following applies: rice alpha-glucosidase enzyme activity; series mostly up to 76.9 µM. In short, it runs like this:
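Rice alpha-glucosidase (4 nM final) with 400 uM 4-methylumbelliferyl-alpha-D-glucopyranoside in citrate buffer pH 5.0, 20 min at room temperature, stopped at pH 10; fluorescence 365/440 nm, compounds 0.7 nM–77 uM, AC50 from Hill fits.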

Experiment [13] is described as follows: qHTS Assay for Lipid Storage Modulators (AID 1519; calls by dose curve). The following applies: Drosophila S3 cells, BODIPY lipid droplet/cell ratio, laser cytometry, cells loaded with oleic acid; for activity change, negative = inhibition: at 25.7 µM (top of the series). In short, it runs like this: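 Cells seeded at 5,000 per well were treated with compounds over a concentration series and loaded with oleic acid (400 uM, as added). Lipid droplet fluorescence (488 nm excitation, 500-530 nm channel) was read by laser-scanning cytometry and normalized to 20 uM Triacsin C.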

The target of experiment [14] is ATP-dependent 6-phosphofructokinase (Trypanosoma brucei brucei) (UniProt O15648). Nature of the experiment: qHTS Assay to Find Inhibitors of T. brucei phosphofructokinase: hit validation (AID 492961; active means well fitted curve in the direction sought with a large enough effect; an effect the other way counts as inactive or inconclusive). The following applies: T. brucei PFK, ADP-Glo luminescence; series mostly up to 24.3 µM. The procedure, abridged: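 In this biochemical qHTS validation, titrated compounds were tested against 1.25 nM PFK with 0.1 mM ATP and 0.5 mM F6P. Percent activity came from controls lacking or containing enzyme.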

Experiment [15] deals with Ubiquitin carboxyl-terminal hydrolase 1 (Homo sapiens) (UniProt O94782). The experiment is described as follows: Inhibitors of USP1/UAF1: Pilot qHTS (AID 504865; active means well fitted curve in the direction sought with a large enough effect; an effect the other way counts as inactive or inconclusive;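 further: rhodamine fluorescence freed from ubiquitin-rhodamine substrate followed over time; top concentration of the series differs between compounds; on the % scale 0 is the no-effect control and ±100 the full control effect; nearly all actives have a fitted effect of over 35% in size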). The following applies: purified USP1/UAF1, Ub-rhodamine cleavage fluorescence; series mostly up to 54.9 µM. In short, it runs like this:
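1nM USP1/UAF1 + cpd, 15 min RT; start w/ Ub-Rho 150nM final; kinetic FL 480/540 nm, 6 reads q60 s. Buffer 50mM HEPES pH 7.8, 0.5mM EDTA, 1mM TCEP, 0.01% Tween-20, 0.1 mg/ml BSA.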

The target in experiment [16] is Luciferin 4-monooxygenase (Photinus pyralis) (UniProt P08659). Nature of the experiment: Biochemical firefly luciferase enzyme assay for NPC (AID 624030; active means well fitted curve in the direction sought with a large enough effect; an effect the other way counts as inactive or inconclusive;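 further: purified P. pyralis luciferase at 10 nM with luciferin and ATP substrate; 0% = DMSO and -100% = full luciferase inhibition by PTC124 control; nearly all actives have a fitted effect of over 70% in size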). The following applies: purified P. pyralis luciferase, luminescence, 5 min; series mostly up to 58.6 µM. In short, it runs like this: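 Direct inhibition of firefly luciferase enzyme (10 nM final, 50 mM Tris Acetate) assessed by luminescence within 5 minutes. Percent activity scaled between DMSO and PTC124 positive control, with concentration-effect curves classified by fit quality and response.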

Experiment [17] can be described thus: qHTS profiling for inhibitors of Plasmodium falciparum proliferation (AID 504749; active means well fitted curve in the direction sought with a large enough effect; an effect the other way counts as inactive or inconclusive;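 further: 0% = DMSO vehicle and full inhibition = artemisinin control; nearly all actives have a fitted effect of over 60% in size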). The following applies: P. falciparum in erythrocytes, SYBR Green DNA, 72 h, at 28.7 µM (top of the series). The procedure, abridged: (§1)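 Infected RBCs, 0.3% parasitemia/2.5% Hct final; cpd 72 h, 37 C, 5% CO2; lysis buffer with saponin/triton/SYBR Green I, o/n RT dark; FI 485/535; norm. to artemisinin (0.29 uM) and DMSO.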

In a further experiment the test system is AS120. Described as above. The following applies: P. falciparum in erythrocytes, SYBR Green DNA, 72 h; series mostly up to 28.7 µM. The procedure, abridged:
as §1

The test system of the next experiment is CP238. The experiment is described as above. The following applies: P. falciparum in erythrocytes, SYBR Green DNA, 72 h; series mostly up to 12.8 µM. In short, it runs like this: as §1
A further experiment concerns FAB9. Described as above. The following applies: P. falciparum in erythrocytes, SYBR Green DNA, 72 h; series mostly up to 12.8 µM. The procedure, abridged: as §1
The mark [18] stands for this setting: at 7.69 µM (top of the series) unless noted.
Where [19] appears, read: measured here: cell count channel max response.
Setting [20] is: measured here: lipid channel max response.

Where “and” joins values, the source holds several entries; their conditions need not be identical. Identical values can stand only once. Inconclusive results are not listed. Calls of active or inactive are those of the source. Unless noted, the call rests on the fitted dose curve; in most records, active means well fitted curve in either direction with a large enough effect (not every such curve was filed as active); inconclusive means small, poorly fitted or top-dose-only effect, or another doubt; inactive means flat fitted curve, though single readings scatter. Where only a bound is given, the exact number is not on record here.

Ubiquitin carboxyl-terminal hydrolase 1 (Homo sapiens), sequence (O94782 whole entry, looked up): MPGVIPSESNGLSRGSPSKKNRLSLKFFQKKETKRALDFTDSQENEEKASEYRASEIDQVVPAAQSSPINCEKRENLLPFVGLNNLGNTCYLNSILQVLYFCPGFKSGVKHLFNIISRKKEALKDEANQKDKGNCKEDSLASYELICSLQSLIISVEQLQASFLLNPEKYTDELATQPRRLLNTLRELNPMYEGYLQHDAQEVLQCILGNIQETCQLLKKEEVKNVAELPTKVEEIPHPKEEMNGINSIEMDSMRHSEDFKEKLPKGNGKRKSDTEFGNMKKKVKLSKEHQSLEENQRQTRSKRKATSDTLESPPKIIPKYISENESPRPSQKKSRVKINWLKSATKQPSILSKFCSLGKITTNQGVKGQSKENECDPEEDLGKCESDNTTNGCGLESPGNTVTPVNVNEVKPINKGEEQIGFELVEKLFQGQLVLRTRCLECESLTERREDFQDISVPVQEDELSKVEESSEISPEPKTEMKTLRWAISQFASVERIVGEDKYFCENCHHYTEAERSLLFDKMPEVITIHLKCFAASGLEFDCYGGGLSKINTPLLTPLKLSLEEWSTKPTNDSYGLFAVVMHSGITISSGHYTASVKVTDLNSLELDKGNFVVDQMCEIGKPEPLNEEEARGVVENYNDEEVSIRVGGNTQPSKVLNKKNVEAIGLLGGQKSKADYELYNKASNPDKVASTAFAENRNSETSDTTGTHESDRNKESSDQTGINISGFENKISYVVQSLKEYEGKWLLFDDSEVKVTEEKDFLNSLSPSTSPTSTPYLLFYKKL
Glucocorticoid receptor (Homo sapiens), sequence (P04150 whole entry, looked up, the tested form may be a part): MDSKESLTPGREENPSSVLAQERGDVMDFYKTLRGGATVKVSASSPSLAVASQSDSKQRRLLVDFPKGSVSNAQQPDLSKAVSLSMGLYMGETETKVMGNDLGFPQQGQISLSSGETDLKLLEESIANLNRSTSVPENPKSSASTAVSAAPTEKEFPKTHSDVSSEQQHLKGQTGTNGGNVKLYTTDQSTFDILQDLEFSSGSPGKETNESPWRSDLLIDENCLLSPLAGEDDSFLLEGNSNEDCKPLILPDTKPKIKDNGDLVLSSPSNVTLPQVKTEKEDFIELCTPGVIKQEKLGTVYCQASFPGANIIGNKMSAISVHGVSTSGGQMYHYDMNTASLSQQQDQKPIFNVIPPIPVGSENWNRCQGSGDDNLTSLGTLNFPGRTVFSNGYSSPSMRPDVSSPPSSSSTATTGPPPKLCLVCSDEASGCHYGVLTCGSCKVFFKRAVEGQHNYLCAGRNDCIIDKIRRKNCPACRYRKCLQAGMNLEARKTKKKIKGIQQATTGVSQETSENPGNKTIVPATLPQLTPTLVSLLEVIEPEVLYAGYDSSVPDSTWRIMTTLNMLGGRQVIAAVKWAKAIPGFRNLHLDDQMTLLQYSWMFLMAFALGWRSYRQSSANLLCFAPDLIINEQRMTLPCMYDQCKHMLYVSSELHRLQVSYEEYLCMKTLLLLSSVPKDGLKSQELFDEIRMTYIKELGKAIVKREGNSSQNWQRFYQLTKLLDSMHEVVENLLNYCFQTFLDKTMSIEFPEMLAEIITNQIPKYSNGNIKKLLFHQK
3',5'-cyclic-AMP phosphodiesterase 4B (Homo sapiens), sequence (Q07343 whole entry, looked up): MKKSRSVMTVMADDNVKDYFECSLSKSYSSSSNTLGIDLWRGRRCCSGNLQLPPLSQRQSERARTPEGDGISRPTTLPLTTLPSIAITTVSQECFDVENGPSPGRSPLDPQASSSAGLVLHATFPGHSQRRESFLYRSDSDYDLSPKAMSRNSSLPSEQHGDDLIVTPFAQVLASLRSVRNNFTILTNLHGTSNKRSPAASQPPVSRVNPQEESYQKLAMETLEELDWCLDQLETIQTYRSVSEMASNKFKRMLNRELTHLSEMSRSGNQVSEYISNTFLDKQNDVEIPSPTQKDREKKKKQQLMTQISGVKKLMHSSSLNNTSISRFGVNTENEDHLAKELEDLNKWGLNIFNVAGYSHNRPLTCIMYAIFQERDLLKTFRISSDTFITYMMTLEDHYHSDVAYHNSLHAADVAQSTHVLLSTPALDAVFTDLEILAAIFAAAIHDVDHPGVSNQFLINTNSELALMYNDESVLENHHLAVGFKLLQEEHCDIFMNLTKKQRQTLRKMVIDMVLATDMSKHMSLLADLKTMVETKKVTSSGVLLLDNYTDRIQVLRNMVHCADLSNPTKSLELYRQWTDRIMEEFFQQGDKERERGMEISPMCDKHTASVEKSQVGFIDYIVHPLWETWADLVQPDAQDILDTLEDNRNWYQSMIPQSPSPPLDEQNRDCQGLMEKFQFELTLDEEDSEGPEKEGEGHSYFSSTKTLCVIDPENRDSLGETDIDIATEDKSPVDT
Cytochrome P450 1A2 (Homo sapiens), sequence (P05177 whole entry, looked up): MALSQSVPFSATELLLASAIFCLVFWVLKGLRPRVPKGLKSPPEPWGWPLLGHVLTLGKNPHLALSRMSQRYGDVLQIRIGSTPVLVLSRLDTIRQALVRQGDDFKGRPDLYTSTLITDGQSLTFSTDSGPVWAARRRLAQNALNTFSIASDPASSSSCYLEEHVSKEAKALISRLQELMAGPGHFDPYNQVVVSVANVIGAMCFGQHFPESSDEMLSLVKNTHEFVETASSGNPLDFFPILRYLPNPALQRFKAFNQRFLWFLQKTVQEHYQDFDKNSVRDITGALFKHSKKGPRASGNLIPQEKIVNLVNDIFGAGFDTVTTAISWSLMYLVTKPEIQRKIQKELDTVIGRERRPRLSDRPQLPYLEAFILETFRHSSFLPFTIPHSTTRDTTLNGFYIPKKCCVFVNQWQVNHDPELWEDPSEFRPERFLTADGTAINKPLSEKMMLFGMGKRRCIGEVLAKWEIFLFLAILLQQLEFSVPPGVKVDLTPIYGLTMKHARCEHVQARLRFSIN
Pyruvate kinase PKM (Homo sapiens), sequence (P14618 whole entry, looked up): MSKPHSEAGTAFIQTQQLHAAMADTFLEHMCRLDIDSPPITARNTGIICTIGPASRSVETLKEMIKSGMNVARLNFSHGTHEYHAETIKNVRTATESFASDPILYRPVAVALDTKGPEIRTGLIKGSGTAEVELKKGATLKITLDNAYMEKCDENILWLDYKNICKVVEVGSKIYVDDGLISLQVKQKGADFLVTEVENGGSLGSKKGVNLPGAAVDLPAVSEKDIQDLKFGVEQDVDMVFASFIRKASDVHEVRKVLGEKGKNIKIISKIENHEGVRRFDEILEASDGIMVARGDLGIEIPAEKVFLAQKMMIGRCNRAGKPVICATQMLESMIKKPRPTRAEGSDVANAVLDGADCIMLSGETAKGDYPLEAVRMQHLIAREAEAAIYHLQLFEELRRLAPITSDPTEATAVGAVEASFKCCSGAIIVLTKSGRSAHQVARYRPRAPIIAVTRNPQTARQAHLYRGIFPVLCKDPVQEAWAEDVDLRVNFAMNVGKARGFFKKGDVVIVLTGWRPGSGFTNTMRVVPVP
Pyruvate kinase (Leishmania mexicana), sequence (Q27686 2-499 E452W): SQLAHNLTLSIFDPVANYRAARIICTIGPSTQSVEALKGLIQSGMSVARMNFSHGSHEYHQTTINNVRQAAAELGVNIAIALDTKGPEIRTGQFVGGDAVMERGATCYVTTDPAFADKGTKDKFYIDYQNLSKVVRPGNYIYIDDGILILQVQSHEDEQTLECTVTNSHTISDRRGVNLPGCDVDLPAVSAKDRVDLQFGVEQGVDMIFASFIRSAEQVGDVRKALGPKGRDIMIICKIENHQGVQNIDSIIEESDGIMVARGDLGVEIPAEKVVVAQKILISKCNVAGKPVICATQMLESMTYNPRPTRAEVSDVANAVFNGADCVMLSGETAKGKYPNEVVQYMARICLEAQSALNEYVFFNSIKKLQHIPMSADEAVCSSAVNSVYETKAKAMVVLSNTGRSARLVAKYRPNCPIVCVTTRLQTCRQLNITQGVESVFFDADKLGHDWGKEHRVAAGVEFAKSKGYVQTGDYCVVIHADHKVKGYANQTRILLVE
Guanine nucleotide-binding protein G(i) subunit alpha-1 (Homo sapiens), sequence (P63096 whole entry, looked up): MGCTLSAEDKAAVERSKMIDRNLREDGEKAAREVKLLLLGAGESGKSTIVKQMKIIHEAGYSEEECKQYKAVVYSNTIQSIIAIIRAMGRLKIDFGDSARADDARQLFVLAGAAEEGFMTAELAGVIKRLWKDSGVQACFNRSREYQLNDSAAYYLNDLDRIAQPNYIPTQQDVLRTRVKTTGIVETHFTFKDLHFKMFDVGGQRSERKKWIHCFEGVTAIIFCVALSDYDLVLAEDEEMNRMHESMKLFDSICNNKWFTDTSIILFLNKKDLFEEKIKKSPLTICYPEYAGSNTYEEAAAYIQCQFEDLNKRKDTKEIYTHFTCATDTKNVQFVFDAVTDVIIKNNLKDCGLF
Luciferin 4-monooxygenase (Photinus pyralis), sequence (P08659 whole entry, looked up): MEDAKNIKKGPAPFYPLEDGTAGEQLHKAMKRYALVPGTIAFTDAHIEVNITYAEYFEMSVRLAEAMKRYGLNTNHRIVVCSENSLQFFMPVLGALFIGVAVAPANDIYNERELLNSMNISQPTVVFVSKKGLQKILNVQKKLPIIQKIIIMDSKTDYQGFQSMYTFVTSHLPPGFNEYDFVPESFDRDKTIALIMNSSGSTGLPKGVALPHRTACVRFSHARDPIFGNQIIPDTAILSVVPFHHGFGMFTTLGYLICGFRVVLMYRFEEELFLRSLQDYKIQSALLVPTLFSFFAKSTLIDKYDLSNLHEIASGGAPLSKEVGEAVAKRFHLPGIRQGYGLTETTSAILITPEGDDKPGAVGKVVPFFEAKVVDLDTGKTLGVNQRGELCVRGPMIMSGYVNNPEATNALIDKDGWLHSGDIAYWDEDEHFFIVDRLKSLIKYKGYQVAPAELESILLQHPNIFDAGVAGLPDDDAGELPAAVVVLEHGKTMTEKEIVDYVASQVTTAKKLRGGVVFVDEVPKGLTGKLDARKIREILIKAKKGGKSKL

For the molecule `C[C@H](NCCc1ccc(O)cc1)[C@@H](O)c1ccc(O)cc1`, the activity change, negative = inhibition in experiment [1] (at 17.2 µM (top of the series)) is -5.73% (inactive); in [1] (at 38 µM (top of the series)), 12.1% (inactive); in [3] (setting [18]), -28.4% [at 17.2 µM] (inactive); in [13], -0.451% (inactive). Besides, the Potency result (in [2]; in experiment [7]; in [8]; in experiment [9]; in experiment [15]; in the experiment with AS120) was “inactive” throughout. Besides, the Potency entry in the experiment with CP238 and with FAB9 was “inactive” in each case. For the same molecule, the activity, negative = inhibition in experiment [4] (setting [18]) is 13.1% [at 17.2 µM] (inactive); in [17] (parasite line A), 3.98% (inactive); in [17] (parasite line B), 6.27% (inactive). Moreover, the Potency in experiment [5] was > 46 µM (inactive) and > 20.6 µM (inactive); in [6], > 46 µM (inactive) and > 20.6 µM (inactive). For the same molecule, the outcome in experiment [10], in [11], in experiment [12], in experiment [14] and in [16] was inactive. Moreover, the max response in [13] (setting [19]) is -0.183%; in experiment [13] (setting [20]), -0.394%.
As to `C[C@]12CCC3c4ccc(O)cc4CCC3[C@@H]1CCC2=O` (stereo partly drawn), the activity change, negative = inhibition was 0.112% (inactive) in experiment [1] (at 17.2 µM (top of the series)); -3.57% (inactive) in experiment [1] (at 38 µM (top of the series)); -16.8% (inactive) in experiment [3] (at 17.2 µM (top of the series)); -2.29% (inactive) in [3] (at 38 µM (top of the series)); -0.972% (inactive) in experiment [13]. In addition, the activity, negative = inhibition was -9.06% (inactive) in [4] (at 17.2 µM (top of the series)) and -20.6% (inactive) in experiment [4] (at 38 µM (top of the series)). Further, the Potency result in experiment [7], in experiment [8] and in experiment [15] was “inactive” throughout. Besides, the max response was -7.49% in experiment [13] (setting [19]) and -8.59% in experiment [13] (setting [20]).
For `OCCN1CCN(CC/C=C2\c3ccccc3Sc3ccc(C(F)(F)F)cc32)CC1`, the figures for the activity change, negative = inhibition in [1] (at 17.2 µM (top of the series)), in experiment [1] (at 38 µM (top of the series)) and in experiment [13] were 16.2% (inactive), 29.4% (inactive) and -3.77% (inactive), respectively. Further, the Potency is 7.94 µM (active) and 5.01 µM (active) in experiment [2]; > 46 µM (inactive) and > 20.6 µM (inactive) in experiment [5]; > 46 µM (inactive) and > 20.6 µM (inactive) in [6]. Moreover, the activity, negative = inhibition in experiment [4] (at 17.2 µM (top of the series)) is 5.96% (inactive); in [4] (at 38 µM (top of the series)) it was -10.3% (inactive). Further, the Potency result in [7], in experiment [8], in experiment [9] and in experiment [15] was “inactive” in each case. Also, the result in experiment [10], in experiment [11] and in experiment [12] was inactive. Also, the max response is -13.1% in experiment [13] (setting [19]) and -14.8% in experiment [13] (setting [20]).
